Consider 23 molecules from PubChem BioAssay AID1851 (National Center for Advancing Translational Sciences (NCATS), 2009).

In all, about 16,000 compounds went through this assay and about 5,800 (36%) were called active. About 23% were inconclusive and are not listed. The list shows a part of the results. Values without a mark were called inactive. The call rests on the fitted dose curve; in most records, active means well fitted curve in the direction sought with a large enough effect; inconclusive means small, poorly fitted or top-dose-only effect, or effect the other way; inactive means no such curve, though single readings can be large or run the other way.
On the % scale 0 is the no-effect control and ±100 the full control effect.

Sequence of Cytochrome P450 2C19 (Homo sapiens) (P33261 whole entry, looked up): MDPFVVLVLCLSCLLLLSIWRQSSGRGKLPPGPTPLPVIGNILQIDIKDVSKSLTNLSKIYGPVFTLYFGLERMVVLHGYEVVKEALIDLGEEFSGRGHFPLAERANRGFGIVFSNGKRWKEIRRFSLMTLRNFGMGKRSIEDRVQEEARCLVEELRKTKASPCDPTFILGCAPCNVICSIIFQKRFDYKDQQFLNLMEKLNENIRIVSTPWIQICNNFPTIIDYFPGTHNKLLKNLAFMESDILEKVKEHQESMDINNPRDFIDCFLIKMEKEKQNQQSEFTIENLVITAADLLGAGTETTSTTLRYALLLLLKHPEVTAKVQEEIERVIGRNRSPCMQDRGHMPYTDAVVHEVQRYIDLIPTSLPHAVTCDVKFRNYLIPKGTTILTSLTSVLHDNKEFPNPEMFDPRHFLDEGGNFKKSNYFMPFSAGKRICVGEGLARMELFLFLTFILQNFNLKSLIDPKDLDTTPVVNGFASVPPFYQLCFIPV

This assay concerns the target Cytochrome P450 2C19 (Homo sapiens) (UniProt P33261). The experiment in a line: Cytochrome panel assay with activity outcomes. The settings on record: recombinant CYP, pro-luciferin dealkylation, luminescence, p450-cyp2c19; series mostly up to 57.1 µM.
For `Cc1cc(OCc2nc(N)nc(N)c2-c2ccc(Cl)c(Cl)c2)ccc1[N+](=O)[O-]`, the AC50 is 3.16 µM (active).
`CN(C)c1ccc(-c2cncnc2Nc2ccc(F)cc2)cc1`: the AC50 was 0.794 µM (active).
In the case of `CCOC(=O)CNS(=O)(=O)c1cc(-c2nn(C)c(=O)c3ccccc23)ccc1C`, the AC50 was 3.16 µM (active).
In the case of `CCOC(=O)O[C@]1(C(=O)COC(=O)CC)CC[C@@H]2[C@@H]3CCC4=CC(=O)C=C[C@@]4(C)[C@H]3[C@H](O)C[C@]21C`, the AC50 result was “inactive”.
For `O=C1c2ccccc2C(=O)N1CC(=O)N1c2ccccc2CCc2ccccc21`, the concentration at half-maximal activity (AC50) was 1.41 µM (active).
With `CS(=O)(=O)N1CCC[C@@]2(CCN(c3ccncc3)C2)C1`, the AC50 result is “inactive”.
Take `C/C=C\C[C@H](C)[C@H](O)[C@H]1C(=O)N[C@@H](CC)C(=O)N(C)CC(=O)N(C)[C@@H](CC(C)C)C(=O)N[C@@H](C(C)C)C(=O)N(C)[C@@H](CC(C)C)C(=O)N[C@@H](C)C(=O)N[C@@H](C)C(=O)N(C)[C@@H](CC(C)C)C(=O)N(C)[C@@H](CC(C)C)C(=O)N(C)[C@@H](C(C)C)C(=O)N1C`: the AC50 entry is “inactive”.
Still for that read-out and setting: the result for `Clc1ccccc1-c1nccc(NCCN2CCOCC2)n1` reads 5.01 µM (active); that for `COc1ccc(C(=O)c2c[nH]c(C(=O)NCc3cccs3)c2)cc1`, “inactive”.
Still for that read-out and setting: next, `O=C(c1ccc(N2CCCCC2)c([N+](=O)[O-])c1)N(Cc1ccccc1)c1ccccn1`: 14.1 µM (active); `Cc1ccc(S(=O)(=O)N(Cc2ccccc2)c2ccccc2C(=O)NCc2ccco2)cc1`: 3.55 µM (active).
Regarding `N#Cc1ccc(C(=O)Nc2ccc(N3CCN(C(=O)c4ccco4)CC3)cc2)c(F)c1`, the AC50 result was “inactive”.
For the molecule `COc1cc2cc3c4cc(OC)c(OC)cc4cc[n+]3c(C)c2cc1OC`, the activity, negative = inhibition is 44.3% [at 25.6 µM].
As for `CCOC(=O)Oc1c(OC)cc(C(=O)O[C@H]2C[C@H]3CN4CCc5c([nH]c6cc(OC)ccc56)[C@@H]4C[C@H]3[C@@H](C(=O)OC)[C@@H]2OC)cc1OC`, the activity, negative = inhibition is 18.1% [at 25.6 µM].
As for `COc1cccc(Nc2ncc3nc(-c4cccs4)c(=O)n(CCC#N)c3n2)c1`, the AC50 entry was “inactive”.
On the same count and under the same terms, the result for `O=C(CNC(=O)c1cccs1)NCC(=O)OCc1ccc(Cl)cc1Cl` reads 5.01 µM (active).
As to `Cc1cc([N+](=O)[O-])c(C)c(Br)c1C`, the activity, negative = inhibition is 8.85% [at 11.4 µM].
Same read-out and setting: the result for `CO[C@@H]1COC(=O)[C@H](COCc2ccccc2)NC(=O)C/C=C\[C@@H](C)[C@H](OC)COC(=O)[C@@H](C)NC(=O)C/C=C\[C@H]1C` reads 5.67% [at 11.4 µM].
In the case of `COC(=O)C(NNc1ccccc1)(NC(=O)c1ccccc1F)C(F)(F)F` (stereo not drawn), the AC50 is 2.24 µM (active).
For the molecule `N#C/C(=C\c1cc(Cl)cc(Cl)c1O)C(=O)NC1CCCCC1`, the concentration at half-maximal activity (AC50) was 15.8 µM (active).
Take `CCOC(=O)c1ccc(N)cc1`: the AC50 entry was “inactive”.
As for `N#C/C(=C\c1ccc(Cl)cc1)c1nc2ncccc2[nH]1`, the half-maximal activity concentration (AC50) is 25.1 µM (active).
Same read-out and setting: next, `COc1ccc2cc3[n+](cc2c1OC)CCc1cc2c(cc1-3)OCO2`: “inactive”.
